These results are taken from PubChem BioAssay AID1851 (National Center for Advancing Translational Sciences (NCATS), 2009).

Structures are written as SMILES. The campaign covered roughly 16,000 compounds. About 4,000 (25%) were called active. About 26% were inconclusive and are not listed. The call rests on the fitted dose curve; in most records, active means well fitted curve in the direction sought with a large enough effect; inconclusive means small, poorly fitted or top-dose-only effect, or effect the other way; inactive means no such curve, though single readings can be large or run the other way. Not all results are given here.

A word on the AC50: it is the concentration giving half of the maximal activity seen.
On the % scale 0 is the no-effect control and ±100 the full control effect.

The target of this assay is Cytochrome P450 2C9 (Homo sapiens) (UniProt P11712). Description: Cytochrome panel assay with activity outcomes. To be noted: recombinant CYP, pro-luciferin dealkylation, luminescence, p450-cyp2c9; series mostly up to 57.1 µM.
Cytochrome P450 2C9 (Homo sapiens), sequence (P11712 whole entry, looked up): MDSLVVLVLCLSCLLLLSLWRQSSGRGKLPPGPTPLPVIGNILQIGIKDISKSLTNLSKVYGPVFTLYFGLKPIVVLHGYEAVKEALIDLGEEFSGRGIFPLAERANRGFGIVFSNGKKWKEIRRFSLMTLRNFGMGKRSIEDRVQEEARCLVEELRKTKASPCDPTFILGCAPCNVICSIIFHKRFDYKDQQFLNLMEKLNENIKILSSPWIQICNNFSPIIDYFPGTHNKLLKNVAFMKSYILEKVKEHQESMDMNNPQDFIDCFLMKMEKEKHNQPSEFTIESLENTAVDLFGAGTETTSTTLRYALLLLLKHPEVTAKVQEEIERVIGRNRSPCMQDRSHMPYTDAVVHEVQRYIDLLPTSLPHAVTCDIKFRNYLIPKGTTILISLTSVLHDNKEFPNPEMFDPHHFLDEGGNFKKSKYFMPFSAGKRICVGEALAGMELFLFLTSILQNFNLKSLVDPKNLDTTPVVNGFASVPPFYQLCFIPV
With `COc1ccc(C2CC(=O)c3cnc(Nc4cc(C)cc(C)c4)nc3C2)cc1` (stereo unspecified), the AC50 was 10 µM (active). As to `Cc1c(Cl)cccc1NC(=O)CC1NCCNC1=O` (stereo unspecified), the AC50 result was “inactive”. On the same count and under the same terms, as for `COCCN(C(=O)c1ccco1)c1nnc(-c2ccc(OC)cc2)s1`, the figure is 28.2 µM (active). Consider `CC1(CCC(=O)OC2CCCCC2)OCCO1`, for which the activity, negative = inhibition was -10.2% [at 11.4 µM] (inactive). `N#Cc1c(NC(=O)C2CC(c3ccccc3Cl)=NO2)sc2c1CCC2` (stereo unspecified): the AC50 is 0.708 µM (active). The same measure, in the same setting: then `CCS(=O)(=O)N1CCC(C(=O)NCCN2CCN(Cc3ccccc3)CC2)CC1`, with “inactive”; and `N#Cc1cc2nc(O)c(O)nc2cc1[N+](=O)[O-]`, with “inactive”. Regarding `CCCCCCCCCCCC1=C(O)C(=O)C=C(O)C1=O`, the AC50 entry is “inactive”. In the case of `Cc1nccn1C[C@@H]1CCc2c(c3ccccc3n2C)C1=O`, the AC50 result was “inactive”. Turning to `CCc1cc2c(NCCO)ncnc2s1`, the AC50 is 1.58 µM (active). With `Cc1cccc([C@@H]2CN(C)CCc3c2cc(O)c(O)c3Cl)c1`, the AC50 entry is “inactive”. On to `O=C(O)CC1(C(=O)O)CCCCC1`, for which the activity, negative = inhibition is -2.68% [at 11.4 µM] (inactive). In the case of `COc1ccc(C[N+](C)(C)N)cc1OC`, the activity, negative = inhibition is 13.9% [at 11.4 µM] (inactive). Regarding `Cc1ccccc1-c1nccc(NCc2cccnc2)n1`, the activity, negative = inhibition was -17.5% [at 2.29 µM] (inactive). As to `CC(=O)OC[C@H]1O[C@@H](O/N=C(\C)CCN2CCCc3nc(C)c(C)cc32)[C@H](OC(C)=O)[C@@H](OC(C)=O)[C@H]1OC(C)=O`, the activity, negative = inhibition is 18.1% [at 11.4 µM] (inactive). Turning to `COc1ccc2c(c1)c(CC(=O)N1CCOCC1)c(C)n2C(=O)c1ccc(Cl)cc1`, the AC50 result is “inactive”. Take `O=C(CN1CCN(c2ccc(Cl)cc2)CC1)Nc1cccc(F)c1`: the AC50 was 2.82 µM (active). In the case of `COc1ccccc1CCn1c(=O)c(-c2ccc(Cl)cc2)nc2cncnc21`, the concentration at half-maximal activity (AC50) was 3.98 µM (active). Consider `COCC(=O)N1CCC[C@@]2(CCN(C(=O)Nc3cccc(F)c3)C2)C1`, for which the AC50 entry was “inactive”. For `C[C@@H]1/C=C\CC(=O)OC[C@H]2O[C@@H](C=C[C@@H]2O)[C@H](C)/C=C\CC(=O)OC[C@H]2O[C@H]1C=C[C@@H]2O`, the activity, negative = inhibition is -9.33% [at 11.4 µM] (inactive).

Turning to `Cc1ccc(NC(=O)/C(=C\c2ccc([N+](=O)[O-])cc2)NC(=O)c2ccccc2)cc1`, the concentration at half-maximal activity (AC50) was 11.2 µM (active). On the same count and under the same terms, as for `CC(C)C1NC(=S)N(Cc2ccccc2)C1=O` (stereo unspecified), the figure is 8.91 µM (active).

As to `CCCOc1ccc(OCCNC2CCCC2)cc1`, the AC50 entry was “inactive”. For the compound `CCNc1ncc2nc(-c3ccc(Cl)cc3)c(=O)n(C[C@H]3CCCO3)c2n1`, the AC50 entry was “inactive”.

For the compound `CO[C@@H](NC(N)=O)C(=O)O`, the activity, negative = inhibition was 25.8% [at 11.4 µM] (inactive). Take `COc1ccc(NS(=O)(=O)c2ccc(I)cc2)cc1N1CCN(C)CC1`: the AC50 entry was “inactive”. The same measure, in the same setting: as for `CC1(C)C2([N+](=O)[O-])CN3CC1([N+](=O)[O-])CN(C2)C31CCCC1`, the entry is “inactive”. On the same count and under the same terms, as for `COc1cccc(CC(C(=O)Nc2cc(C)ccc2C)c2nn[nH]n2)c1OC` (stereo unspecified), the entry is “inactive”; as for `CN1CCN(c2ncc3nc(-c4cc(F)cc(F)c4)c(=O)n(Cc4cccs4)c3n2)CC1`, “inactive”. For `CCCCNc1c(C(=O)OCC)c(C)nc2c1cnn2CC`, the AC50 entry is “inactive”.

Take `C[N+](C)([O-])CCC=C1c2ccccc2CCc2ccccc21`: the activity, negative = inhibition is -29.7% [at 11.4 µM] (inactive). With `CC(NC(=O)c1cccc(F)c1)C(c1cccs1)N1CCN(C)CC1` (stereo unspecified), the AC50 result was “inactive”.

Regarding `CN(C)S(=O)(=O)Oc1ccsc1C(=O)Nc1cccc(Cl)c1`, the AC50 was 8.91 µM (active). Same read-out and setting: then `CO[C@]1(C2=NCCN2)COc2ccccc2O1`, with “inactive”.

For `CC(C)CC(=O)N[C@H](C(=O)N[C@H](C(=O)N[C@@H](CC(C)C)[C@H](O)CC(=O)N[C@@H](C)C(=O)N[C@@H](CC(C)C)[C@H](O)CC(=O)O)C(C)C)C(C)C`, the AC50 result is “inactive”. The same measure, in the same setting: then `O=C(CCNS(=O)(=O)c1cccs1)N1CCc2ccccc2C1`, with “inactive”. `COC(=O)[C@@H]1O[C@@H](SCCN)[C@@H](O)[C@H](O)[C@H]1O`: the activity, negative = inhibition was 15% [at 11.4 µM] (inactive). Turning to `O=C(c1cnccn1)N1CCC2(CC1)CN(c1ccccc1)C2`, the AC50 entry is “inactive”. As for `CCN(CC)CCC(=O)Nc1ccc2c(c1)N(C(=O)CN(CC)CC)c1ccccc1CC2`, the AC50 result is “inactive”. The same measure, in the same setting: then `c1cncc(-c2cccnc2)c1`, with “inactive”; and `COc1ccc([C@@H]2CC(=O)c3c(O)cc(O[C@H]4O[C@@H](CO[C@H]5O[C@@H](C)[C@@H](O)[C@@H](O)[C@@H]5O)[C@@H](O)[C@@H](O)[C@@H]4O)cc3O2)cc1O`, with “inactive”; and `CC(=O)N1CCC2(CCCN(c3cccc(-c4ccccc4)c3)C2)CC1`, with 12.6 µM (active).

Regarding `CC1(C)Oc2ccc(C#N)cc2[C@H](N2CCCC2=O)[C@H]1O`, the AC50 result is “inactive”.

For the compound `O=C(O)CN(CCN(CC(=O)O)CC(=O)O)CCN(CC(=O)O)CC(=O)O`, the AC50 entry was “inactive”. As for `CC(C)(C)C(=O)NC(=S)NCCc1ccccc1`, the half-maximal activity concentration (AC50) was 11.2 µM (active).

Turning to `FC(F)(F)c1ccccc1-c1ccc2ncnc(N3CCOCC3)c2c1`, the activity, negative = inhibition was -28.6% [at 2.29 µM] (inactive). Consider `CN1CCN(c2ncc3nc(CCc4ccccc4)c(=O)n(Cc4cccs4)c3n2)CC1`, for which the half-maximal activity concentration (AC50) was 25.1 µM (active).

In the case of `COc1ccc(C(=O)Nc2ccc(C(=O)OCC(=O)c3ccccc3)cc2)cc1`, the AC50 result was “inactive”.

Take `CC(=O)c1cc(NC(=O)c2ccccc2)c(=O)oc1/C=C/N(C)C`: the AC50 entry was “inactive”.

Turning to `N[C@@H](CSC(=O)c1ccccc1)C(=O)O`, the activity, negative = inhibition was 18.3% [at 11.4 µM] (inactive). On the same count and under the same terms, then `c1ccc(NCCSc2nc3ccccc3s2)cc1`, with -12.4% [at 11.4 µM] (inactive). In the case of `O=C(NNC(=S)Nc1ccccc1)C1CC1`, the AC50 result was “inactive”.

Consider `CCOc1cc(/C=N/NC(=O)COc2cccc(C)c2)ccc1OC(=O)c1cccs1`, for which the concentration at half-maximal activity (AC50) was 3.16 µM (active). Consider `CC1(C)Cc2ccccc2C(N/N=C/c2cccc(F)c2)=N1`, for which the AC50 is 14.1 µM (active). `Cc1cccc(CNc2ncncc2-c2cccc(C#N)c2)c1`: the activity, negative = inhibition was -7.76% [at 2.29 µM] (inactive).

Take `CSc1ccc2c(c1)[C@H](N1CCN(C)CC1)Cc1ccccc1S2`: the AC50 entry is “inactive”. Consider `O=S(=O)(Cc1cc(Oc2ccccc2)nc(-c2ccccc2)n1)c1ccccc1`, for which the AC50 is 0.891 µM (active). Same read-out and setting: then `COc1cccc2c1OC1(C)CC2/C(=C(\C)O)C(=O)N1` (stereo unspecified), with “inactive”; and `CCCC/C=C/C(NC(=O)c1cccs1)c1ccccc1` (stereo unspecified), with 0.316 µM (active). Take `CO[C@H]1C=CO[C@]2(C)Oc3c(C)c(O)c4c(O)c(c5c(c4c3C2=O)NC2(CCN(CC(C)C)CC2)N=5)=NC(=O)C(C)=CC=C[C@@H](C)[C@@H](O)[C@@H](C)[C@@H](O)[C@@H](C)[C@@H](OC(C)=O)[C@@H]1C`: the AC50 entry was “inactive”.

`O=C(c1ccccc1)c1ccc(OCC(O)CN2CCN(Cc3ccccc3)CC2)cc1` (stereo unspecified): the AC50 was 12.6 µM (active).
